Growth data for 8 compounds are collected here from PubChem BioAssay (NCI).

About 83,000 compounds went through this panel and 20% of them were active in at least one assay; those are over-represented in the sample as a whole.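 Percent growth is the endpoint: 0 to 100 indicates growth inhibition (40 means 60% inhibition), 0 means no net growth, and negative values indicate cell death.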 Unmarked numbers belong to inactive results. The source made the active and inactive calls. How the source made its calls: active means growth percent below 10; inactive means the rest.

Some test systems named below: SK-MEL-2 melanoma; EKVX NSCLC; SN12C renal; UO-31 renal; TK-10 renal; ACHN renal; CAKI-1 renal; A498 renal; CCRF-CEM leukemia; MOLT-4 leukemia; RPMI-8226 leukemia; OVCAR-8 ovarian; OVCAR-5 ovarian; OVCAR-4 ovarian; SK-OV-3 ovarian; IGROV1 ovarian; OVCAR-3 ovarian; HS 578T breast; NCI/ADR-RES ovarian.
Common to all, as to experiment: NCI-60 one-dose screen, 48 h (100 = growth as untreated, 0 = no growth, -100 = all killed)
Holding throughout (conditions): 10 µM unless noted

Take `O=C1CCC2=C3C4CCCCC4C(=O)C4CCCC(OC2C1)C34` (configuration not stated): the growth in the test with SK-MEL-2 melanoma was 3.05% (active); in the test on EKVX NSCLC it was 97.2%; in the test on SN12C renal, 14.1%; in the test with UO-31 renal, -43.5% (active); in the test on TK-10 renal it was 64.3%; with ACHN renal, -23.3% (active). Besides, the growth was -27.2% (active) in the test with CAKI-1 renal; 104% with A498 renal; 15.6% in the test on CCRF-CEM leukemia; 7.03% (active) in the test on MOLT-4 leukemia; -4.93% (active) in the test on RPMI-8226 leukemia; 6.21% (active) with OVCAR-8 ovarian. Besides, the growth in the test with OVCAR-5 ovarian was 108%; in the test with OVCAR-4 ovarian, 22.1%; with SK-OV-3 ovarian, 78.4%; in the test on IGROV1 ovarian it was -2.77% (active); with OVCAR-3 ovarian, -28.8% (active); with HS 578T breast, 26.5%. The growth with NCI/ADR-RES ovarian was 3.01% (active).

With `O=c1[nH][n+](-c2ccc(Cl)cc2)no1`, the growth was 75.4% in the test with SK-MEL-2 melanoma; 60.6% in the test on EKVX NSCLC; 73.5% in the test with SN12C renal; 27% in the test with UO-31 renal; 70.8% in the test with TK-10 renal; 40.7% in the test on ACHN renal. Further, the growth is 18.5% in the test with CAKI-1 renal; 82.6% in the test with A498 renal; 55.3% in the test with CCRF-CEM leukemia; 44.4% with MOLT-4 leukemia; 79.2% in the test with RPMI-8226 leukemia; 69.9% with OVCAR-8 ovarian. Besides, the growth in the test with OVCAR-5 ovarian was 77%; in the test on OVCAR-4 ovarian it was 83.5%; in the test on SK-OV-3 ovarian it was 86.8%; in the test on IGROV1 ovarian, 70.5%; in the test with OVCAR-3 ovarian, 86.8%; in the test on HS 578T breast, 98.5%. Besides, the growth in the test on NCI/ADR-RES ovarian is 79.9%.

`Cc1ccc(S(=O)(=O)n2cc(CNc3ccc(N4CCOCC4=O)cc3)c3ccccc32)cc1`: the growth in the test with SK-MEL-2 melanoma is 102%; in the test with EKVX NSCLC it was 98.5%; with SN12C renal, 84.3%; in the test on UO-31 renal it was 43.3%; in the test on TK-10 renal, 65.2%; in the test with ACHN renal, 46.7%. Besides, the growth in the test with CAKI-1 renal is 30.4%; with A498 renal, -51.1% (active); with CCRF-CEM leukemia, 53.5%; in the test with MOLT-4 leukemia, 82.7%; with RPMI-8226 leukemia, 67.9%; in the test with OVCAR-8 ovarian it was 81.7%. Besides, the growth is 30.1% in the test on OVCAR-5 ovarian; 62.3% with OVCAR-4 ovarian; 87.4% in the test on SK-OV-3 ovarian; 67.5% with IGROV1 ovarian; 86.8% in the test on OVCAR-3 ovarian; 89.6% in the test on HS 578T breast. In the test on NCI/ADR-RES ovarian, the growth was 78%.

For the compound `c1coc(-c2c3ccc(=[N+]4CCCCC4)cc-3oc3cc(N4CCCCC4)ccc23)c1`, the growth in the test on SK-MEL-2 melanoma was -80.4% (active); in the test with EKVX NSCLC, -66.5% (active); in the test on SN12C renal it was -75.4% (active); with UO-31 renal it was -84.6% (active); in the test on TK-10 renal, -93.3% (active); with ACHN renal, -95.9% (active). The growth was -82.9% (active) in the test with CAKI-1 renal; -66.3% (active) with A498 renal; -50.1% (active) in the test on CCRF-CEM leukemia; -43% (active) in the test with MOLT-4 leukemia; -42.7% (active) in the test on RPMI-8226 leukemia; -61% (active) in the test on OVCAR-8 ovarian. For the same compound, the growth in the test with OVCAR-5 ovarian is -91.8% (active); in the test with OVCAR-4 ovarian it was -41.9% (active); in the test with SK-OV-3 ovarian, -95.2% (active); with IGROV1 ovarian it was -67.5% (active); in the test on OVCAR-3 ovarian, -99.2% (active); with HS 578T breast it was -35.6% (active). Moreover, in the test on NCI/ADR-RES ovarian, the growth is -60.2% (active).

`O=C1Nc2ccccc2/C1=C/c1cn(C(=O)c2ccc(Cl)cc2)c2ccccc12`: the growth with SK-MEL-2 melanoma was 120%; in the test with EKVX NSCLC, 59%; in the test with SN12C renal it was 95.4%; in the test with UO-31 renal, 74.7%; with TK-10 renal it was 130%; with ACHN renal it was 103%. Besides, the growth with CAKI-1 renal was 59.1%; in the test with A498 renal, 116%; with CCRF-CEM leukemia, 104%; in the test on MOLT-4 leukemia, 109%; with RPMI-8226 leukemia, 74.5%; with OVCAR-8 ovarian, 95.1%. Moreover, the growth is 110% in the test on OVCAR-5 ovarian; 78.3% with OVCAR-4 ovarian; 104% with SK-OV-3 ovarian; 72.7% in the test on IGROV1 ovarian; 98.7% with OVCAR-3 ovarian; 106% in the test on HS 578T breast. Also, the growth in the test with NCI/ADR-RES ovarian was 104%.

`COc1cccc(-c2nc3sccn3c2-c2ccnc(NCCNS(=O)(=O)c3cccc(Cl)c3)c2)c1`: the growth is 51.8% with SK-MEL-2 melanoma; 45.8% in the test on EKVX NSCLC; 36.3% in the test with SN12C renal; 12.9% with UO-31 renal; 59.7% with TK-10 renal; 30.5% in the test on ACHN renal. Besides, the growth in the test on CAKI-1 renal is 25.9%; in the test with A498 renal it was 44.1%; with CCRF-CEM leukemia it was 24%; in the test with MOLT-4 leukemia, 30.4%; in the test on RPMI-8226 leukemia, -4.85% (active); in the test with OVCAR-8 ovarian it was 21.4%. In addition, the growth in the test on OVCAR-5 ovarian was 89.6%; in the test with OVCAR-4 ovarian, 34%; in the test with SK-OV-3 ovarian, 65.6%; in the test on IGROV1 ovarian it was 41.8%; with OVCAR-3 ovarian, 48.2%; with HS 578T breast it was 38.6%. The growth in the test on NCI/ADR-RES ovarian was 22.7%.

Take `O=C1Nc2ccccc2/C1=C/c1cn(C(=O)c2c(Cl)cccc2Cl)c2ccccc12`: the growth with SK-MEL-2 melanoma was 39.9%; in the test with EKVX NSCLC, 81.5%; in the test on SN12C renal, 56.1%; in the test with UO-31 renal, 50.7%; in the test on TK-10 renal, 90.7%; with ACHN renal it was 43.6%. Also, the growth was 18.7% in the test on CAKI-1 renal; 52.5% in the test with A498 renal; 70.5% in the test on CCRF-CEM leukemia; 43.9% in the test with MOLT-4 leukemia; 51.8% in the test on RPMI-8226 leukemia; 52.3% with OVCAR-8 ovarian. Moreover, the growth in the test on OVCAR-5 ovarian is 85%; in the test on OVCAR-4 ovarian, 50.4%; with SK-OV-3 ovarian it was 71.8%; with IGROV1 ovarian, 25.8%; with OVCAR-3 ovarian, 43%; in the test with HS 578T breast, 64.7%. For the same compound, the growth with NCI/ADR-RES ovarian was 57.7%.

Consider `C=CCSc1nc2ccccc2cc1/C=N/O`, for which the growth with SK-MEL-2 melanoma was 84.4%; with EKVX NSCLC, 76.6%; in the test on SN12C renal it was 89.5%; in the test with UO-31 renal, 58.9%; in the test with TK-10 renal, 108%; with ACHN renal it was 87.6%. Besides, the growth is 75.1% in the test with CAKI-1 renal; 98% in the test with A498 renal; 95.5% with CCRF-CEM leukemia; 86.7% in the test on MOLT-4 leukemia; 86.7% in the test on RPMI-8226 leukemia; 89.6% with OVCAR-8 ovarian. Moreover, the growth in the test on OVCAR-5 ovarian is 78.6%; in the test with OVCAR-4 ovarian, 107%; with SK-OV-3 ovarian, 68.2%; in the test on IGROV1 ovarian, 74.1%; in the test on OVCAR-3 ovarian it was 92.1%; with HS 578T breast it was 72.2%. Moreover, in the test with NCI/ADR-RES ovarian, the growth was 97.2%.
